MITF inh: blocks human microphthalmia-associated transcription factor | O75030 | inhibition, % at 2.6 µM | AlphaScreen MITF homodimerization, bead proximity signal | 650,000 compounds, 0.91% hits; in the data active means inhibition above about 50%;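 further: 0% = vehicle wells with protein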
FBW7 act: activators of human E3 ligase FBW7; 650,000 compounds, 0.13% hits; Q969H0; AID 1259310; normalized activity (activation), % at 26.1 µM; AlphaScreen FBW7–phospho-cyclin E peptide binding, activator screen; in the data active means normalized activity above about 1.9%;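 further: purified mutant Fbw7 with reduced substrate affinity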
Target sequence (Q969H0 whole entry, looked up): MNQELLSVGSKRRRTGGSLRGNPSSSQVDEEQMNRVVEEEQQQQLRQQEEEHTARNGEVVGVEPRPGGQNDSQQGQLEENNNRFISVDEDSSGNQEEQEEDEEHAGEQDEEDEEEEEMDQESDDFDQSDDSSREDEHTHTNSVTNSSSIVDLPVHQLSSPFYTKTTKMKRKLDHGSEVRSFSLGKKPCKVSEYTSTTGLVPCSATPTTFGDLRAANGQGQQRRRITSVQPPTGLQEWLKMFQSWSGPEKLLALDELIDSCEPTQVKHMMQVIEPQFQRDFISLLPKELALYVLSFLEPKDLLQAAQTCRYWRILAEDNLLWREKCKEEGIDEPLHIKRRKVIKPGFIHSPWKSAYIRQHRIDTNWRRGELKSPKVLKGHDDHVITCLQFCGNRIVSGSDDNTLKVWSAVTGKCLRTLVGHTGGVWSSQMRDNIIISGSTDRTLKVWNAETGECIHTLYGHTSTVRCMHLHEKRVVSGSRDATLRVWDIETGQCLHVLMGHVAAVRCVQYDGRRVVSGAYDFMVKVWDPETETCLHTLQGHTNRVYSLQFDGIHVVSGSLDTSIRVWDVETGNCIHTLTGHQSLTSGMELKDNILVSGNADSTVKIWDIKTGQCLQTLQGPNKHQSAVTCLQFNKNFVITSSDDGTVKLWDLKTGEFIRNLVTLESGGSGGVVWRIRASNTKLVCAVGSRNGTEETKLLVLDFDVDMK
GPR151 activ: activators of human GPR151; PathHunter beta-arrestin GPR151 cells, luminescence; activation, % at 11.2 µM; 650,000 compounds, 1% hits; AID 1508602; in the data active means activation above about 4.9%;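 further: 0% = median of compound wells and 100% = cells with positive control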
TEAD-YAP block: TEAD-YAP interaction inhibition. HEK-TIYL cells, TEAD-Gal4/YAP UAS-luciferase luminescence. inhibition, % at 9.12 µM. 640,000 compounds, 1.4% hits. AID 1259422; in the data active means inhibition above about 32%;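 further: 0% = median of test compound wells and 100% = reference inhibitor wells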
GPR151 conf act: human GPR151 activation, confirmation screen; shares compounds with GPR151 activ; GPR151 PathHunter beta-arrestin cells, luminescence, 90 min; % of EA-reagent control over plate median; activation, % at 11.2 µM; 6,700 tested, under 10 active; AID 1508609;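 active means mean percent activation across replicates above the confirmation screen cutoff of 4.91%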
GPR119 counter: counter-screen for GPR151 activators: effect on human GPR119; shares compounds with GPR151 activ; GPR119 PathHunter beta-arrestin cells, luminescence, 90 min; 0 = compound-well median, 100 = enzyme-acceptor control; activation, % at 11.2 µM; 6,700 compounds, 0.3% hits;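 active means mean percent activation in the counterscreen above 29.09%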;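 further: counterscreen on off-target GPR119 to flag nonselective hits from the GPR151 activator screen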
Active calls of the source: *; · = no result shown. Compounds with a hit are over-represented: about 3.5% of the library has one in this group of screens.

SMILES	MITF inh	FBW7 act	GPR151 activ	TEAD-YAP block	GPR151 conf act	GPR119 counter
COc1cc(C)ccc1OCCCN1CCCCCC1	9	0	2	0	·	·
CC(C)CCn1nc(C(=O)NN)c2ccccc2c1=O	1	0	6.0*	-3	1	7
CCOC(=O)c1c(NC(=O)/C=C/c2ccc(C)o2)sc(C)c1C	8	0	9.8*	2	0	4
COc1ccc(NCc2ccccc2OCC(=O)N2CCCCC2)cc1	11	0	-1	7	·	·
COc1cc(/C=N/O)ccc1OCc1ccc(F)cc1	-11	0	-3	-41	·	·
O=C(NC1CCCC1)C(c1ccncc1)N(C(=O)NCc1cccs1)c1ccncc1 (centres undefined)	-11	0	10*	-12	0	2
c1cc(-n2cnc(N3CCOCC3)n2)ccc1Nc1ncc2ccc(N3CCOCC3)cc2n1	-1	0	2	1	·	·
CCOC(=O)Cc1c(C)nc2c(-c3ccccc3)c[nH]n2c1=O	4	0	7.5*	8	-1	-9
CCOC(=O)c1c(-c2ccccc2)oc2ccc(OCc3ccc(C(=O)OC)cc3)cc12	-3	0	12*	-2	0	18
COc1ccc(C2C(C#N)=C(N)Oc3c2sc2ccccc32)cc1[N+](=O)[O-] (centres undefined)	15	0	0	15	·	·
CC(NC(=O)CCn1c(=O)[nH]c2ccsc2c1=O)C12CC3CC(CC(C3)C1)C2 (centres undefined)	2	0	12*	6	0	13
N#Cc1ccccc1C(Br)C(Br)C(=O)O (centres undefined)	-2	0	6.0*	-5	-1	-8
O=C(CSc1ncccc1-c1nc2ccccc2[nH]1)NCc1ccco1	-10	0	0	10	·	·
CC(=O)N(C)c1ccccc1NC(=O)CCl	-12	0	8.7*	-9	0	4
O=C1OC(c2ccccc2F)=N/C1=C\c1cccs1	-13	0	0	-9	·	·
O=C1CCCN1CCn1cnc2c(NCCN3CCOCC3)nc(-c3cccs3)nc21	11	0	0	2	·	·
O=C(NCCO)c1ccnc(N2CCN(c3ccccn3)CC2)c1	9	0	1	-8	·	·
Cc1nc(N2CCCN(C)CC2)c2c(-c3cccs3)csc2n1	33	1	-1	4	·	·
O=C(CCc1ccccc1)N/N=C/c1ccccc1O	-7	0	5.9*	-3	-1	-7
CCCCC1=NN2C(=N)/C(=C/c3ccc(OS(C)(=O)=O)cc3)C(=O)N=C2S1	10	0	-2	-3	·	·
CCN(c1ccccc1C)S(=O)(=O)c1nnc(NC(=O)c2ccc(F)cc2)s1	6	0	10*	7	0	-6
N#Cc1ccc(NC(=O)CCCc2ccccc2)cc1	8	0	5.1*	-81	0	-8
COc1ccc2o/c(=N\O)c(C(=O)Nc3ccccc3C)cc2c1	-3	0	0	-41	·	·
COc1ccc(Cl)cc1NC(=O)CN(c1cccc(Cl)c1)S(C)(=O)=O	-9	0	6.8*	11	-1	7
O=C(Oc1cccnc1)c1ccco1	9	0	0	-11	·	·
SMILES	MITF inh	FBW7 act	GPR151 activ	TEAD-YAP block	GPR151 conf act	GPR119 counter
Oc1cccc2ccc(Nc3ccccn3)nc12	108*	0	5.1*	86*	-1	-8
COc1ccc(CCN2C(=O)c3ccc(Oc4ccc([N+](=O)[O-])cc4)cc3C2=O)cc1OC	-20	0	0	9	·	·
Cc1sc2nc(SCC(=O)Nc3nccs3)nc(N)c2c1C	-6	0	0	0	·	·
COc1ccc(OC)c(S(=O)(=O)N2CCCC(N(C)CCc3ccccc3)C2)c1 (centres undefined)	-9	0	-1	-1	·	·
Cc1nc2c(C(=O)NC3CCCC(C)C3C)cnn2c(C)c1Cc1cccc(Cl)c1 (centres undefined)	6	0	6.5*	2	0	4
COC(=O)c1cccc(NC(=O)/C(=C\c2ccco2)NC(=O)c2ccco2)c1	13	0	5.5*	7	0	-6
Cc1cccn2c(CN3CCN(c4ccncc4)CC3)c(C(=O)N3CCCCC3)nc12	-11	0	5.2*	8	0	5
CCc1nnc(NC(=O)c2ccccc2[N+](=O)[O-])s1	2	0	1	-5	·	·
CCOc1cccc2cc(C(=O)NC(C)=O)c(=Nc3ccc(Cl)cc3Cl)oc12	8	1	-1	-26	·	·
COC(=O)CSc1nnc(COc2ccccc2OC)n1C	2	0	5.3*	-5	1	4
CCOc1ccc(N=C2SC(C(=O)Nc3ccc(C)c(Cl)c3)CC(=O)N2C)cc1 (centres undefined)	3	0	1	8	·	·
Cc1ccc(C2=NN(CC(=O)N3CCCC3)C(=O)CC2)cc1	-9	0	0	-6	·	·
Cc1ccc(-n2ncc3c(NCCCO)ncnc32)cc1Cl	4	0	2	-35	·	·
CCC(C)Nc1c([N+](=O)[O-])cc(C(=O)O)cc1[N+](=O)[O-] (centres undefined)	6	0	0	3	·	·
CC(=O)c1ccc(OC(=O)COc2ccc3ccccc3c2)cc1	-1	1	-1	3	·	·
CCOc1ccc(CN2CCN(S(=O)(=O)c3ccccc3[N+](=O)[O-])CC2)cc1OC	34	0	0	0	·	·
CC(=O)c1cccc(NC(=O)N2CCCC2C(=O)Nc2cccc(C)c2)c1 (centres undefined)	-3	0	15*	-6	0	14
COc1cc(C)c(C)cc1S(=O)(=O)NC1CCCCC1C (centres undefined)	5	0	8.8*	2	0	8
CN1CCN(C(=O)c2ccc(-c3nc(NCc4cccc(C(F)(F)F)c4)c4ncn(C5CCCCC5)c4n3)cc2)CC1	-1	0	5.0*	6	0	-21
CCN(CC)c1nc(Nc2nc3ccccc3n2C)nc(NC2CC2)n1	17	0	7.5*	6	0	1
O=C(Nc1ccc(-c2nc3ccccc3s2)cc1)c1ccc(S(=O)(=O)N2CCCCCC2)cc1	4	0	-1	-1	·	·
O=C1N[C@@H](Cc2ccccc2)C(=O)N2CCN(C(=O)OCc3ccccc3)C[C@H]12	6	0	3	5	·	·
O=C(c1ccccc1[N+](=O)[O-])N(Cc1ccc(Cl)cc1)C1CCS(=O)(=O)C1 (centres undefined)	-14	0	5.0*	0	1	-2
CCOc1cccc(CN2CCC(C(=O)NC(C)c3ccccc3)CC2)c1O (centres undefined)	0	0	5.6*	1	0	6
CCN(CC)c1nc(NCCCN2CCCC2=O)nc(NCCCN2CCCC2=O)n1	5	0	0	0	·	·
Ic1ccc(OCCCCN2CCNCC2)cc1	14	0	0	-54	·	·
O=C(NC(=S)NNc1ccccc1[N+](=O)[O-])c1ccco1	6	-1	-1	-34	·	·
